Data from PubChem BioAssay AID1159580 (chemical genetic matrix, 2015).
“And” between values parts separate entries of the source, which are not always exact repeats. Identical values can stand only once. The whole screen tested about 5,500 compounds, of which about 2,000 (36%) were called active. Not shown: some 18% with an inconclusive outcome. No stated cut-off is given here; in the data, active means normalized growth mostly below about 0.91 (no sharp cut-off); inconclusive means no clear call, values can overlap the other calls; inactive means mostly above about 0.92. This is one part of the list.

Assay: chemical genetic growth profiling, strain panel (AID 1159580);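 further: tested at 20 µM; growth read once vehicle control cultures reached saturation at 30 °C; 1 = growth at the plate median or of vehicle wells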
Details: S. cerevisiae deletion strains, growth OD

Measured: normalized growth

COc1ccc2c(c1O)-c1c(OC)c(OC)cc3c1[C@H](C2)N(C)CC3
inactive: locus YAL021C, strain ccr4, stronger effect = lower value 0.926 | locus YAL026C, strain drs2, stronger effect = lower value 0.985 | locus YAL030W, strain snc1, stronger effect = lower value 0.989 | locus YBL061C, strain skt5, stronger effect = lower value 0.99 | locus YBR009C, strain hhf1, stronger effect = lower value 1.01 | locus YBR021W, strain FUR4, stronger effect = lower value 1.02 | locus YBR023C, strain chs3, stronger effect = lower value 0.988 | locus YBR171W, strain sec66, stronger effect = lower value 0.976 | locus YBR229C, strain ROT2, stronger effect = lower value 1 | locus YBR231C, strain swc5, stronger effect = lower value 0.991 | locus YBR279W, strain paf1, stronger effect = lower value 0.978 | locus YCL011C, strain gbp2, stronger effect = lower value 0.979 | locus YCL016C, strain dcc1, stronger effect = lower value 0.983 | locus YCL029C, strain bik1, stronger effect = lower value 1.04 | locus YCL061C, strain MRC1, stronger effect = lower value 0.979 | locus YCL069W, strain vba3, stronger effect = lower value 0.981 | locus YCR088W, strain abp1, stronger effect = lower value 0.975 | locus YDL005C, strain med2, stronger effect = lower value 0.982 | locus YDL035C, strain GPR1, stronger effect = lower value 1.06 | locus YDL040C, strain nat1, stronger effect = lower value 0.982 | locus YDL074C, strain BRE1, stronger effect = lower value 1.1 | locus YDL101C, strain DUN1, stronger effect = lower value 1.02 | locus YDL185W, strain tfp1, stronger effect = lower value 1.03 | locus YDL192W, strain arf1, stronger effect = lower value 1.03 | locus YDR001C, strain nth1, stronger effect = lower value 0.982 | locus YDR069C, strain doa4, stronger effect = lower value 0.989 | locus YDR101C, strain arx1, stronger effect = lower value 1.03 | locus YDR137W, strain rgp1, stronger effect = lower value 0.983 | locus YDR150W, strain NUM1, stronger effect = lower value 1.01 | locus YDR159W, strain sac3, stronger effect = lower value 1 | locus YDR162C, strain NBP2, stronger effect = lower value 1.01 | locus YDR195W, strain ref2 0.991 | locus YDR297W, strain sur2, stronger effect = lower value 0.974 | locus YDR318W, strain mcm21, stronger effect = lower value 1.01 | locus YDR334W, strain swr1, stronger effect = lower value 0.951 | locus YDR335W, strain msn5, stronger effect = lower value 0.977 | locus YDR388W, stronger effect = lower value 1.02 | locus YDR392W, strain spt3, stronger effect = lower value 0.931 | locus YDR502C, strain sam2, stronger effect = lower value 1.01 | locus YEL003W, strain gim4, stronger effect = lower value 0.982 | locus YEL037C, strain rad23, stronger effect = lower value 0.988 | locus YEL061C, strain CIN8 (second series), stronger effect = lower value 0.987 | locus YEL061C, strain CIN8, stronger effect = lower value 1.02 | locus YER015W, strain faa2, stronger effect = lower value 0.991 | locus YER016W, strain bim1, stronger effect = lower value 0.985 | locus YER110C, stronger effect = lower value 1.01 | locus YER111C, strain swi4, stronger effect = lower value 0.995 | locus YER155C, strain BEM2 (second series), stronger effect = lower value 1.01 | locus YER155C, strain BEM2, stronger effect = lower value 1 | locus YER167W, strain BCK2, stronger effect = lower value 1.02 | locus YFR010W, strain ubp6, stronger effect = lower value 0.987 | locus YGL078C, strain dbp3, stronger effect = lower value 1.02 | locus YGL086W, strain mad1, stronger effect = lower value 1.04 | locus YGL167C, strain pmr1, stronger effect = lower value 0.999 | locus YGL173C, strain kem1, stronger effect = lower value 0.975 | locus YGL227W, strain vid30, stronger effect = lower value 0.989 | locus YGL240W, strain doc1, stronger effect = lower value 0.996 | locus YGL248W, strain PDE1, stronger effect = lower value 1.01 | locus YGL253W, strain hxk2, stronger effect = lower value 1.01 | locus YGR135W, strain pre9, stronger effect = lower value 1 | locus YGR252W, strain gcn5, stronger effect = lower value 0.991 | locus YHR013C, strain ard1, stronger effect = lower value 0.95 | locus YHR027C, strain rpn1, stronger effect = lower value 0.988 | locus YHR030C, strain SLT2, stronger effect = lower value 1.02 and 0.976 | locus YHR079C, strain IRE1 (second series), stronger effect = lower value 1.01 | locus YHR079C, strain IRE1, stronger effect = lower value 0.993 | locus YHR094C, strain hxt1, stronger effect = lower value 1.01 | locus YHR129C, strain ARP1, stronger effect = lower value 1.03 | locus YHR142W, strain chs7, stronger effect = lower value 0.915 | locus YHR200W, strain rpn10, stronger effect = lower value 1.04 | locus YIL066C, strain RNR3, stronger effect = lower value 1.04 | locus YIL073C, strain SPO22, stronger effect = lower value 1.1 | locus YIL125W, strain kgd1, stronger effect = lower value 1.01 | locus YIR030C, strain dcg1, stronger effect = lower value 1.01 | locus YJL092W, strain hpr5, stronger effect = lower value 0.97 | locus YJL095W, strain BCK1 (second series), stronger effect = lower value 0.995 | locus YJL095W, strain BCK1, stronger effect = lower value 1.03 and 1.01 | locus YJL115W, strain asf1, stronger effect = lower value 0.957 | locus YJL129C, strain trk1, stronger effect = lower value 0.959 | locus YJL134W, strain LCB3, stronger effect = lower value 1.01 | locus YJL154C, strain vps35, stronger effect = lower value 0.982 | locus YJL164C, strain tpk1, stronger effect = lower value 0.972 | locus YJL166W, strain qcr8, stronger effect = lower value 0.987 | locus YJL168C, strain set2, stronger effect = lower value 1.03 | locus YJL187C, strain SWE1 (second series), stronger effect = lower value 1.03 | locus YJL187C, strain SWE1, stronger effect = lower value 0.994 | locus YJR043C, strain POL32, stronger effect = lower value 1.03 | locus YJR066W, strain TOR1, stronger effect = lower value 0.947 | locus YKL009W, strain mrt4, stronger effect = lower value 1.12 | locus YKL068W, stronger effect = lower value 1 | locus YKL085W, strain MDH1 (second series), stronger effect = lower value 1.01 | locus YKL085W, strain MDH1, stronger effect = lower value 1.01 | locus YKL160W, strain elf1, stronger effect = lower value 0.965 | locus YKR001C, strain vps1, stronger effect = lower value 1.03 | locus YKR026C, strain gcn3, stronger effect = lower value 0.981 | locus YKR091W, strain srl3, stronger effect = lower value 0.975 | locus YLL001W, strain dnm1, stronger effect = lower value 0.986 | locus YLL026W, stronger effect = lower value 0.989 | locus YLL041C, strain sdh2, stronger effect = lower value 0.975 | locus YLR027C, strain aat2, stronger effect = lower value 0.987 | locus YLR039C, strain RIC1, stronger effect = lower value 1.09 | locus YLR058C, strain SHM2, stronger effect = lower value 1.01 | locus YLR102C, strain apc9, stronger effect = lower value 1.02 | locus YLR113W, strain HOG1, stronger effect = lower value 1 | locus YLR221C, strain rsa3, stronger effect = lower value 0.981 | locus YLR258W, strain gsy2, stronger effect = lower value 0.999 | locus YLR262C, strain YPT6 (second series), stronger effect = lower value 0.972 | locus YLR262C, strain YPT6, stronger effect = lower value 1.1 | locus YLR268W, strain sec22, stronger effect = lower value 1.05 | locus YLR320W, strain mms22, stronger effect = lower value 1.01 | locus YLR330W, strain CHS5, stronger effect = lower value 1.02 | locus YLR342W, strain FKS1 (second series), stronger effect = lower value 1.06 | locus YLR342W, strain FKS1, stronger effect = lower value 0.986 | locus YLR357W, strain rsc2, stronger effect = lower value 1 | locus YLR370C, strain arc18, stronger effect = lower value 0.979 | locus YLR371W, strain rom2, stronger effect = lower value 1.03 | locus YLR384C, strain iki3, stronger effect = lower value 0.996 | locus YLR418C, strain cdc73, stronger effect = lower value 1.02 | locus YML016C, strain PPZ1, stronger effect = lower value 1.01 | locus YML032C, strain rad52, stronger effect = lower value 1.02 | locus YML120C, strain ndi1, stronger effect = lower value 0.966 | locus YML124C, strain tub3, stronger effect = lower value 1 | locus YMR058W, strain fet3, stronger effect = lower value 0.968 | locus YMR078C, strain ctf18, stronger effect = lower value 1.02 | locus YMR125W, strain sto1, stronger effect = lower value 0.99 | locus YMR129W, stronger effect = lower value 1.01 | locus YMR205C, strain PFK2, stronger effect = lower value 1.01 | locus YMR223W, strain ubp8, stronger effect = lower value 0.994 | locus YMR231W, strain pep5, stronger effect = lower value 0.987 | locus YMR307W, strain GAS1, stronger effect = lower value 1.11 | locus YNL067W, strain RPL9B, stronger effect = lower value 1.01 | locus YNL071W, strain lat1, stronger effect = lower value 0.983 | locus YNL183C, strain NPR1, stronger effect = lower value 0.954 | locus YNL209W, strain ssb2, stronger effect = lower value 0.983 | locus YNL233W, strain BNI4, stronger effect = lower value 1.01 | locus YNL248C, strain rpa49, stronger effect = lower value 0.912 | locus YNL250W, strain rad50, stronger effect = lower value 1.01 | locus YNL271C, strain bni1, stronger effect = lower value 1.03 | locus YNL298W, strain CLA4, stronger effect = lower value 1.01 | locus YNL307C, strain MCK1, stronger effect = lower value 1.02 | locus YNL322C, strain KRE1 (second series), stronger effect = lower value 0.974 | locus YNL322C, strain KRE1, stronger effect = lower value 1.02 | locus YNR049C, strain mso1, stronger effect = lower value 0.987 | locus YNR052C, strain pop2, stronger effect = lower value 1.02 | locus YOL006C, strain TOP1, stronger effect = lower value 1.21 | locus YOL012C, strain htz1 1.07 | locus YOL147C, strain pex11, stronger effect = lower value 1.01 | locus YOR001W, strain rrp6, stronger effect = lower value 0.955 | locus YOR061W, strain CKA2, stronger effect = lower value 1.02 | locus YOR069W, strain VPS5, stronger effect = lower value 1.01 | locus YOR070C, strain gyp1, stronger effect = lower value 0.989 | locus YOR080W, strain dia2, stronger effect = lower value 0.999 | locus YOR083W, strain WHI5, stronger effect = lower value 0.943 | locus YOR106W, strain vam3, stronger effect = lower value 0.945 | locus YOR136W, strain idh2, stronger effect = lower value 1.02 | locus YOR144C, strain elg1, stronger effect = lower value 1.01 | locus YOR184W, strain ser1, stronger effect = lower value 1.06 | locus YOR231W, strain MKK1, stronger effect = lower value 1 | locus YOR265W, strain rbl2, stronger effect = lower value 0.984 | locus YOR270C, strain vph1, stronger effect = lower value 0.964 | locus YOR290C, strain snf2, stronger effect = lower value 0.99 | locus YOR316C, strain cot1, stronger effect = lower value 1.04 | locus YPL051W, strain arl3, stronger effect = lower value 0.973 | locus YPL078C, strain atp4, stronger effect = lower value 0.926 | locus YPL106C, strain sse1, stronger effect = lower value 0.972 | locus YPL240C, strain hsp82, stronger effect = lower value 0.976 | locus YPL241C, strain CIN2, stronger effect = lower value 1.01 | locus YPL256C, strain CLN2, stronger effect = lower value 0.973 | locus YPR119W, strain clb2, stronger effect = lower value 1 | locus YPR141C, strain kar3, stronger effect = lower value 1 | locus YPR163C, strain tif3, stronger effect = lower value 1.02 | locus YPR167C, strain met16, stronger effect = lower value 1.04 | strain wtn01, stronger effect = lower value 1.07
